PKA-R2B activ: activators of PKA-R2B holoenzyme, primary screen, biochemical, fluorescence polarization, Cy5-IP20, human; cAMP-dependent protein kinase catalytic subunit beta (Homo sapiens) + cAMP-dependent …; PKA-R2B holoenzyme dissociation; R2B truncated from residue 108, S112A mutant; 0% DMSO only, 100% 113 µM cGMP; activation, % at 11.4 µM; 0.079% of 340,000 active; AID 504700, 2011;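 active means activation above a cutoff set at the mean over all compounds plus 3 SD, cut at about 18% in these data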;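 further: higher means more holoenzyme dissociation and a rise in polarization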
Target sequence (P31323 whole entry, looked up, other chains not shown, the tested form may be a part): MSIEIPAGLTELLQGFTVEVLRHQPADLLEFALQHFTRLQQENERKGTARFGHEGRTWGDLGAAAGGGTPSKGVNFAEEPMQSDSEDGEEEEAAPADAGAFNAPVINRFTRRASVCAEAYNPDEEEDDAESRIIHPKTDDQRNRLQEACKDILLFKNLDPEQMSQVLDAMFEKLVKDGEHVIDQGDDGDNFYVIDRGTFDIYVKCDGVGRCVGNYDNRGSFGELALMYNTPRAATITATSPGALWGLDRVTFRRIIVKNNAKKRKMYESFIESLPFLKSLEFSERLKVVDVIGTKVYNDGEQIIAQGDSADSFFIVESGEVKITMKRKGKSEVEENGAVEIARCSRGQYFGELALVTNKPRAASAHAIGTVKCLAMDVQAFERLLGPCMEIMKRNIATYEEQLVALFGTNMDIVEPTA
bovine MsrA act: bovine MsrA enzyme activators, primary screen, biochemical, absorbance, HTS. Methionine sulfoxide reductase A (Bos taurus). purified bovine MsrA, absorbance read-out. activation, % at 10.6 µM. 0.3% of 360,000 active. AID 602163, 2012; in the data active means activation above about 7.5%;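 further: 0% = vehicle and 100% = reference activator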
MsrA inhibitor: bovine MsrA enzyme inhibitors, primary screen, biochemical, absorbance, HTS; Methionine sulfoxide reductase A (Bos taurus); purified bovine MsrA, absorbance read-out; inhibition, % at 15.5 µM; 0.75% of 360,000 active;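 further: 0% = vehicle wells with enzyme and 100% = reference inhibitor wells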
PKA-R1A act: activators of PKA-R1A holoenzyme, primary screen, biochemical, fluorescence polarization, Cy5-IP20, bovine R1A, mouse PKAc. PKA-R1A dissociation; scaled: DMSO 0%, 113 µM cGMP 100%. activation, % at 11.4 µM. 0.083% of 340,000 active;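 active means percent activation above the mean of all tested compounds plus 3 SD, cut at about 19% in these data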;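 further: higher means more PKAc released from R1A so a rise in polarization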
MsrA conf: bovine MsrA inhibitors, retest, confirmation, biochemical, absorbance, HTS. shares compounds with MsrA inhibitor. purified bovine MsrA, absorbance read-out. inhibition, % at 15.5 µM. 41% of 2,300 active. AID 651822, 2012;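 further: coupled to thioredoxin reductase with NADPH and selenocystamine and DMSO as substrate; 0% = vehicle only and 100% = full effect of reference inhibitor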
Active calls of the source: *; . = no result shown. Shown are actives, neighbours in structure and some others; about 1.1% of the full set was active somewhere. Unless noted, no stated cut-off is given here; in the data, active means inhibition above about 4.5%; inactive means the rest.

SMILES	PKA-R2B activ	bovine MsrA act	MsrA inhibitor	PKA-R1A act	MsrA conf
COc1cc2c(cc1OC)[C@@H](NC(=O)c1ccncc1)[C@H](C)[C@H]2c1ccccc1	.	.	0	.	.
Oc1[nH]c2ccc(Br)cc2c1N=NC(=S)Nc1ccc(F)cc1	5	-2	1	-4	.
Cc1ccc(C(=O)N/N=C/C=C/c2ccccc2)cc1	-10	-5	4.9*	-9	4.6*
C=CCNc1cccc2c1S(=O)(=O)N[C@@H](C)CO2	.	.	0	.	.
CCOC(=O)c1cc(C(=O)OCC)c(=O)[nH]c1N1CCCC1	-7	-11	6.8*	-11	4
O=C(O)COc1ccccc1/C=N/NC(=O)/C(=C\c1ccc2c(c1)OCO2)NC(=O)c1ccccc1	0	-6	5.5*	-7	4
Cc1ccc(C)n1-c1ccc(C(=O)NCC2CCCO2)cc1 (stereo unspecified)	-9	-6	3	-2	.
C[C@@H]1CN([C@@H](C)CO)C(=O)CCCn2cc(nn2)CO[C@H]1CN(C)C(=O)c1ccncc1	.	.	0	.	.
Cc1ccsc1/C=N/NC(=O)CNC(=O)c1ccco1	3	-5	3	4	.
COc1cc(/C=C(\C#N)C(=O)NCC2CCCO2)ccc1OCC(=O)O (stereo unspecified)	.	-6	5.5*	.	4
O=C1CC(O)C(Cc2ccccc2)N1 (stereo unspecified)	.	.	0	.	.
O=C(O)c1cccc2c1-c1c(cccc1[N+](=O)[O-])C2	-2	-3	5.9*	1	3
CN(c1cccnc1)c1ccc(NC(=O)Cc2c[nH]c3ccccc23)cc1-c1cccnc1F	.	.	1	.	.
COc1cc(/C=N/NC(=O)C(=O)NCc2ccco2)cc(Br)c1O	-1	-7	6.0*	-1	4
Cc1cc(/C=C(\C#N)C(=O)N2CCCCC2)cc(C)c1O	6	-5	4.8*	0	3
Cc1cccc(N=c2c([N+](=O)[O-])nn(-c3ccc(Cl)cc3)n2O)c1	-7	-1	0	-6	.
N#Cc1c(NC(=S)NC(=O)Cc2cccs2)sc2c1CCCCC2	-17	2	0	-7	.
Cc1sc(NC(=O)/C=C/c2ccc3c(c2)OCO3)nc1-c1ccccc1	-7	0	0	2	.
COc1cc(/C=N/NC(=O)c2ccc3nc[nH]c3c2)ccc1O	-12	-4	4	3	.
Oc1ccccc1C1=Nc2ccccc2N=C(c2ccco2)C1	-11	-4	4.7*	1	2
O=C(c1ccc(NS(=O)(=O)/C=C/c2ccccc2)cc1)N1CCCCC1	5	-3	3	-13	.
CCCCCC(=O)N/N=C/c1cc(Br)c(O)c(OC)c1	-4	-6	5.5*	7	3
O=C(N/N=C/c1ccc(N2CCOCC2)cc1)c1ccc(O)cc1	-1	-6	5.6*	0	4.8*
Cc1nn2c(=O)cc(CSc3ccccc3NC(=O)c3ccccc3)nc2s1	-1	2	17*	-3	13*
COC(=O)C1C(=O)C2=C(CC1C)NC(C)=C(C(=O)OC1CCCC1)C2c1ccc(N(C)C)cc1 (stereo unspecified)	-9	-11	1	-18	.
SMILES	PKA-R2B activ	bovine MsrA act	MsrA inhibitor	PKA-R1A act	MsrA conf
COc1cc(CC(=O)NCc2ccc3c(c2)OCO3)cc(OC)c1OC	-3	-1	-1	2	.
O=C(Nc1c2c(nn1-c1ccc([N+](=O)[O-])cc1)CS(=O)(=O)C2)c1cccs1	5	-3	1	-6	.
O=c1[nH]c(=S)c2c(n1-c1ccccc1)CCC2	3	-6	5.8*	0	3
COc1cc(OC)c(/C=N/NC(=O)c2ccncc2)cc1Br	.	-4	5.2*	.	4
Cc1nc(NC(=O)c2ccc(Br)s2)sc1C(=O)N(C)C	-5	-13	5.0*	4	2
NC(=O)c1ccccc1OCC(=O)N1CCC(Cc2ccccc2)CC1	5	-6	0	-1	.
COc1cc(OC)c(/C=N/NC(N)=S)cc1Br	5	-3	5.3*	-8	4
COc1ccc(/C=C/C(=O)c2ccc(O)cc2)cc1	-12	-10	5.2*	-5	4
Cc1cccc(N/C=C/C(=O)c2ccc(Cl)cc2)c1	-5	-1	2	4	.
CCN(CC)c1ccc(C(=O)OCC(=O)Nc2ccccc2-c2ccccc2)cc1	-5	-8	5.8*	-17	3
Cc1cccc(C)c1NC(=O)/C(C#N)=C/c1cccs1	-10	-9	6.9*	-11	4
O=C(C(=O)N1CCC(CNS(=O)(=O)Cc2ccccc2)CC1)c1cccs1	.	.	0	.	.
CN(C)Cc1c(C(C)(C)O)[nH]c2cc(C(F)(F)F)ccc12	.	.	-1	.	.
COc1ccc(C(=O)N/N=C/c2cc3ccccc3[nH]c2=O)cc1	4	-4	5.0*	-1	4
COc1cccc(CNS(=O)(=O)c2ccccc2Br)c1	.	.	0	.	.
CCOC(=O)c1c(NC(=O)c2cccc([N+](=O)[O-])c2C(=O)O)sc2c1CCCC2	3	-3	2	-4	.
COc1ccccc1C(=O)N(Cc1ccccc1)c1ccc(C)cc1	-6	-1	-1	6	.
CS(=O)(=O)c1ccc2nc(NC(=O)c3ccc(NS(=O)(=O)c4cccc([N+](=O)[O-])c4)cc3)sc2c1	0	-2	5.3*	7	5.3*
COCC1CN(CCc2ccc(F)cc2)S(=O)(=O)c2c(F)cccc2O1 (stereo unspecified)	.	.	1	.	.
COc1ccc(/C=N/N2C(=N)SCC2=O)cc1	-6	-3	6.3*	4	4
C/C(=N\Nc1ccc(S(N)(=O)=O)cc1[N+](=O)[O-])c1cccnc1	9	-6	11*	3	10*
CC(/C=N/NC(=O)c1nnn(-c2nonc2N)c1CN(C)C)=C\c1ccco1	6	-3	6.2*	11	7.3*
CC(C)(C)c1ccc(C#C[C@@H]2C=C[C@H]3OC(=O)CC/C=C/CCC(=O)OC[C@H]3O2)cc1	.	.	0	.	.
O=C(NCCc1ccccc1Cl)[C@@H]1CCCN1C(=O)[C@@H](NS(=O)(=O)c1ccc(F)cc1F)C1CCCCC1	.	.	1	.	.
C=CCc1c(C)nc(C)nc1N/N=C/c1ccc(N(C)C)cc1	3	-15	6.8*	-9	5.0*
